Only some compounds are listed: those with a hit (about 17% of all), similar ones and a draw of the others.
TDP1 cell noCPT: qHTS for Inhibitors of human tyrosyl-DNA phosphodiesterase 1 (TDP1): qHTS in cells in absence of CPT; DT40 Tdp1-/- hTDP1 cells, no CPT, ATP luminescence, 48 h; Potency, µM (doses to about 46.2 µM), inactives show top-dose activity change, negative = growth inhibition, most hits filed as inhibitors; hit rate 15% among 420,000; AID 686978, 2013; note: % is set by controls: 0 for no effect and ±100 for the full control effect; nearly all actives have a fitted effect of over 55% in size
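Compound effects on proliferation are scored in DT40 Tdp1-/-;hTDP1 cells in the absence of CPT. ATP levels (CellTiter-Glo luminescence) are recorded after a ≥48 hr, 37 °C incubation.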
DT40 TDP1 CPT: growth inhibition of DT40 Tdp1-/-;hTDP1 cells with camptothecin (screen for TDP1 inhibitors); Potency, µM (highest dose often 46.2 µM), for the others: at the top dose activity change, negative = growth inhibition, most hits filed as inhibitors; chicken DT40 Tdp1-/-;hTDP1 cells + 20 nM CPT, ATP luminescence, 48 h; hit rate 12% among 420,000; AID 686979; note: % is set by controls: 0 for no effect and ±100 for the full control effect; nearly all actives have a fitted effect of over 55% in size
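Cell growth measured by CellTiter-Glo luminescence after a minimum 48 h, 37 C compound exposure with 20 nM CPT in Tdp1-knockout DT40 cells stably expressing hTDP1, seeded 400/well; qHTS titration format.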
TDP1 block: blocks human tyrosyl-DNA phosphodiesterase 1; Potency, µM (doses to about 130 µM), inactives show top-dose activity change, negative = inhibition, hits mostly inhibitors; AID 485290; hit rate 0.28% among 350,000; Q9NUW8; recombinant TDP1, AlphaScreen DNA substrate cleavage; note: % is set by controls: 0 for no effect and ±100 for the full control effect; nearly all actives have a fitted effect of over 40% in size
Target sequence (Q9NUW8 whole entry, looked up): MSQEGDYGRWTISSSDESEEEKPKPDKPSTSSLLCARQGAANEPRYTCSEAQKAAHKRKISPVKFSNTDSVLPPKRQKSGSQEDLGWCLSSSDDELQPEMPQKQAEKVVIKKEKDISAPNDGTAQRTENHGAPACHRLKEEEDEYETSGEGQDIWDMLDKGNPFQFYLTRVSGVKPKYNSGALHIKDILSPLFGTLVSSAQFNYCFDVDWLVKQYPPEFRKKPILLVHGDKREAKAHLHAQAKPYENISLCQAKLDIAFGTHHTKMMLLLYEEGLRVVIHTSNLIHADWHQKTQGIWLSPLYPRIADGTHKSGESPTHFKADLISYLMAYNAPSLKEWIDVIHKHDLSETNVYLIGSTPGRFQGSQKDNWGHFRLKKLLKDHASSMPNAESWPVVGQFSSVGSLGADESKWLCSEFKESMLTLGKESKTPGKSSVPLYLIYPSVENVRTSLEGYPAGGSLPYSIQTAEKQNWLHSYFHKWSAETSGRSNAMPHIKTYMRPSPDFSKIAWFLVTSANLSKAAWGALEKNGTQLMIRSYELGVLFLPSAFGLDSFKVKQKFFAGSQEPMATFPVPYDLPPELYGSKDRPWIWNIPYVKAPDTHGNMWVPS
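Compounds were preincubated with Tdp1 (1 nM final) for 15 min at room temperature before substrate (15 nM final) started a 5 min reaction; beads (10 ug/ml final) were then added for 10 min before AlphaScreen detection.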
ClpP mod: qHTS Assay for Activators of ClpP; ATP-dependent Clp protease proteolytic subunit (Bacillus subtilis (strain 168)), P80244; purified B. subtilis ClpP, FRET peptide cleavage, 20 min; Potency, µM (titrated, usually from 57.5 µM), inactives show at the top dose activity change, negative = active; hit rate 1.9% among 340,000; active = well fitted falling curve with a large enough effect; inconclusive = small, poorly fitted or top-dose-only effect; inactive = no such curve, though single readings can be large or run the other way; note: the source files actives as falling curves though it sought activators and does not explain the sign; nearly all actives have a fitted effect of over 65% in size
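Purified B. subtilis ClpP, 10 microg/mL final in Tris/HCl pH8 with KCl, BSA, glycerol and Tween-20, cleaved an Abz/nitrotyrosine-quenched decapeptide. Fluorescence (ex 320, em 430) was read at 0 and 20 min at room temperature. Delta was normalized to 5.8 microM ADEP and DMSO/no-enzyme controls.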
Numbers without * were called inactive; [ ] = dose if it differs, or a comment. Unless noted, calls come from the whole dose curve; as a rule, active = well fitted curve in the direction sought with a large enough effect; inconclusive = small, poorly fitted or top-dose-only effect, or another doubt; inactive = no such curve, though single readings can be large; an effect the other way counts as inactive or inconclusive. Potency is the fitted concentration of half-maximal effect.

Screening CC(C)[C@@H](C(=O)NC1CCCC1)N1C(=O)N2CCc3c([nH]c4ccccc34)[C@@]2(C)C1=O returned TDP1 cell noCPT inconclusive, DT40 TDP1 CPT inconclusive and ClpP mod -1%.
O=C(N/N=C/c1ccc(-c2ccccc2[N+](=O)[O-])o1)c1cccnc1 was read as TDP1 cell noCPT inconclusive, DT40 TDP1 CPT 16µM*, TDP1 block 9% and ClpP mod 1%.
For CCc1nc(Nc2ccc(N3CCN(C(C)=O)CC3)cc2)c2oc3ccccc3c2n1 the results were TDP1 cell noCPT 13µM*, DT40 TDP1 CPT 21µM*, TDP1 block 15% and ClpP mod -1%.
For CC(=O)N1c2ccc(S(=O)(=O)N3CCC(C(=O)NCc4ccc(Cl)cc4)CC3)cc2CC1C (stereo not drawn) the results were TDP1 cell noCPT inconclusive, DT40 TDP1 CPT 18µM*, TDP1 block 1% and ClpP mod -9%.
Screening O=C(CCS(=O)(=O)c1ccccc1Cl)NC1CCCCCC1 returned TDP1 cell noCPT 11%, DT40 TDP1 CPT 3%, TDP1 block -1% and ClpP mod -1%.
`O=[N+]([O-])c1cc(/C=N/O)ccc1Oc1cccc(Cl)c1` gave TDP1 cell noCPT -9%, DT40 TDP1 CPT 1% and TDP1 block -3%.
`O=C(CN1C(=O)CC(c2ccc(F)cc2)=Nc2ccccc21)NCc1ccccc1Cl` gave TDP1 cell noCPT 26µM*, DT40 TDP1 CPT inconclusive, TDP1 block 2% and ClpP mod 0%.
Screening Cc1cc2c(c(-c3cnccn3)c1)OC(CNC(=O)c1c(F)cccc1Cl)C2 (stereo not drawn) returned TDP1 cell noCPT inconclusive and DT40 TDP1 CPT 10%[9.04 µM].
COc1ccc(-c2cc3ccccc3n2CC(O)CNC(CO)(CO)CO)cc1 (stereo not drawn) was read as TDP1 cell noCPT inconclusive, DT40 TDP1 CPT inconclusive, TDP1 block 1% and ClpP mod 35µM*.
Screening COc1cc(C)ccc1OCCSc1nc2ccc(NC(=O)c3ccc(F)cc3)cc2s1 returned TDP1 cell noCPT 8.2µM*, DT40 TDP1 CPT inconclusive, TDP1 block 3% and ClpP mod -7%.
`CCOc1ccccc1CNc1ncnc2ccc(-c3c(C)noc3C)cc12` gave TDP1 block 1%.
For CCN1C(=O)[C@H]2[C@H]3CN=C(SCc4ccc(C)cc4)N3[C@@](Cc3ccccc3)(C(=O)OC)[C@H]2C1=O the results were TDP1 cell noCPT inconclusive, DT40 TDP1 CPT inconclusive, TDP1 block 1%[56.1 µM] and ClpP mod -2%.
Screening CNC(=S)N1CCN(c2nc3ccccc3s2)CC1 returned TDP1 cell noCPT -15%, DT40 TDP1 CPT 0% and TDP1 block inconclusive.
C[C@@H](C(=O)Nc1ccc2ccccc2c1)[C@H]1C[C@]1(C)[C@H](NC(=O)c1ccccc1)c1ccccc1 was read as TDP1 block 7%.
`O=C1CCCN1c1ccc(S(=O)(=O)Nc2ccc3c(c2)OCCO3)cc1` gave TDP1 cell noCPT 2.9µM*, DT40 TDP1 CPT 3.3µM*, TDP1 block 2% and ClpP mod -1%.
`O=C(c1ccc(Cl)cc1)N1CCN(c2ccnc3cc(Cl)ccc23)CC1` gave TDP1 cell noCPT 13µM*, DT40 TDP1 CPT inconclusive and TDP1 block 7%.
CSc1ccccc1NC(=O)C1=CC(c2cccs2)=NS(=O)(=O)N1C was read as TDP1 cell noCPT -29%, DT40 TDP1 CPT -17% and ClpP mod -1%.
`Cc1cc(C)cc(NC(=O)c2cccc(N3C(=O)C4C5C=CC(C5)C4C3=O)c2)c1` (stereo not drawn) gave TDP1 cell noCPT 4%, DT40 TDP1 CPT -13%, TDP1 block 2% and ClpP mod -1%.
Cc1ccc(Nc2c(-c3ccc(N4CCOCC4)cc3)nc3ccc(Cl)cn23)cc1 was read as TDP1 cell noCPT -21%, DT40 TDP1 CPT -20%, TDP1 block -2% and ClpP mod -26%.
COc1cccc(Nc2nc(-c3ccccc3O)nc3ccccc23)c1 was read as TDP1 cell noCPT inconclusive, DT40 TDP1 CPT inconclusive and ClpP mod -4%.
For O=C1CN(C(=O)c2cc3ccccc3oc2=O)C(c2ccc(F)cc2)c2cc(Br)ccc2N1 (stereo not drawn) the results were TDP1 cell noCPT inconclusive, DT40 TDP1 CPT 13µM*, TDP1 block 4% and ClpP mod -7%.
COc1ccc2c(C)cc(SCC(=O)NC3CCCC3)nc2c1 was read as TDP1 cell noCPT inconclusive, DT40 TDP1 CPT -24%, TDP1 block 0% and ClpP mod -27%.
COc1ccc(NC(=O)CCCn2nc(C)c3c(C)n(-c4ccccc4)nc3c2=O)cc1 was read as TDP1 cell noCPT 12%, DT40 TDP1 CPT -13%, TDP1 block 0% and ClpP mod -3%.
Cc1cc(N2CCOCC2)nc2ccc(NC(=O)CCC(=O)N3CCC(C)CC3)cc12 was read as TDP1 cell noCPT inconclusive, DT40 TDP1 CPT 1%, TDP1 block 1% and ClpP mod 28µM*.
For Cc1onc(-c2c(F)cccc2Cl)c1C(=O)Nc1nccs1 the results were TDP1 cell noCPT inconclusive, DT40 TDP1 CPT 3% and TDP1 block -4%.
Screening O=C(CSC1=Nc2ccccc2N=C(c2ccc(F)cc2)C1)NCc1ccccc1 returned TDP1 cell noCPT 18µM*, DT40 TDP1 CPT inconclusive, TDP1 block 2% and ClpP mod -2%.
COC(=O)C1CCN(Cc2ccc3c(c2)CN(C(=O)c2ccnn2C)CCO3)CC1 was read as TDP1 cell noCPT -3% and DT40 TDP1 CPT 1%[9.04 µM].
`COc1ccc2[nH]c(=O)c(CNC3CCCCC3)cc2c1` gave TDP1 cell noCPT -21%, DT40 TDP1 CPT -26%, TDP1 block 6% and ClpP mod 16µM*.
Screening Cc1ccc(N(Cc2cc3cc(C)ccc3[nH]c2=O)S(=O)(=O)c2ccccc2)cc1 returned TDP1 cell noCPT 15µM*, DT40 TDP1 CPT 23µM*, TDP1 block 3% and ClpP mod 28µM*.
COc1ccc2c(c1)oc(=O)c1c3ccccc3[nH]c21 was read as TDP1 cell noCPT inconclusive, DT40 TDP1 CPT inconclusive, TDP1 block 11% and ClpP mod -8%.
Screening CCOc1cc(/C=N/NC(=O)c2cc(-c3cccnc3)nc3ccccc23)ccc1O returned TDP1 cell noCPT 6.5µM*, DT40 TDP1 CPT -29% and TDP1 block 0%.
O=C(Cn1nnnc1-c1ccccc1F)Nc1ccc(F)c(F)c1 was read as TDP1 cell noCPT -21%, DT40 TDP1 CPT -27%, TDP1 block -2% and ClpP mod 1%.
COc1ccccc1CNC(=O)C1CCCN(c2nnc(C)c3c(C)n(-c4ccccc4)nc23)C1 (stereo not drawn) was read as TDP1 cell noCPT 21µM*, DT40 TDP1 CPT 21µM*, TDP1 block 0% and ClpP mod 5%.
